What was measured:
ETS1 [1] = target: T1, ETS1 (UniProt P14921); test: ETS1 binding intensity (PBM fluorescence), ETS1 alone (arbitrary fluorescence units); higher = stronger binding; conditions: ETS1 concentration 1 nM; RUNX1 concentration 0 nM
T1 sequence: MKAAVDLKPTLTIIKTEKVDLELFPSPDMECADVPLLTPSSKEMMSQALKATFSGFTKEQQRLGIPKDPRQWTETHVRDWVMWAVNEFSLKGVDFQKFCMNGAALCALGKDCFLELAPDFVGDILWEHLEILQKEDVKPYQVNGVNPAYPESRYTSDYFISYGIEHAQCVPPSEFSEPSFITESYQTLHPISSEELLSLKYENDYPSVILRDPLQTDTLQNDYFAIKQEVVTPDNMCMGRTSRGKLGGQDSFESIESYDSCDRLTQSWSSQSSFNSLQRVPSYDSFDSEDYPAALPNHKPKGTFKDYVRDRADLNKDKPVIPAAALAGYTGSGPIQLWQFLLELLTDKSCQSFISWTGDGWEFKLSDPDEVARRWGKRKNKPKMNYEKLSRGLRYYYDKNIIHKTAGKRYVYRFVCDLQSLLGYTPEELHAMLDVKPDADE

RUNX1 [2] = target: RUNX1 (UniProt Q01196); test: RUNX1 binding intensity (PBM fluorescence), RUNX1 alone (arbitrary fluorescence units); higher = stronger binding; conditions: RUNX1 concentration 2 nM; ETS1 concentration 0 nM
Procedure: (§1)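 Cooperative gcPBM on 36-bp genomic probes with neighbouring ETS1 and RUNX1 sites. Recombinant human RUNX1 (2 nM) was incubated alone or with ETS1 (25 nM) and detected with anti-RUNX1 antibody plus Alexa488 secondary. Values are medians over 4 replicate spots; the RUNX1+ETS1 data were normalised to the RUNX1-only data. The probes sit in constant array flanks that are not printed.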

ETS1 [3] = target: T1, ETS1; test: ETS1 binding intensity (PBM fluorescence) in presence of RUNX1, normalised to ETS1-only experiment (arbitrary fluorescence units); higher = stronger binding; conditions: ETS1 concentration 1 nM; RUNX1 concentration 25 nM
RUNX1 [4] = target: RUNX1 (UniProt Q01196); test: RUNX1 binding intensity (PBM fluorescence) in presence of ETS1, normalised to RUNX1-only experiment (arbitrary fluorescence units); higher = stronger binding; conditions: RUNX1 concentration 2 nM; ETS1 concentration 25 nM
Procedure: as §1
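For RUNX1 binding intensity (PBM fluorescence) in presence of ETS1, normalised to RUNX1-only experiment in this document: Full-length recombinant human ETS1 or RUNX1 bound to double-stranded 36-bp genomic probes on microarrays, detected by protein-specific primary antibody and Alexa488 secondary, spot fluorescence as median of four replicate spots.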
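For RUNX1 binding intensity (PBM fluorescence), RUNX1 alone in this document: Full-length recombinant human RUNX1 bound to double-stranded 36-bp genomic probes on a high-density microarray, scored as Alexa488 fluorescence per spot via anti-RUNX1 antibody, median of four replicate spots.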

Sequence of RUNX1 (Q01196 whole entry): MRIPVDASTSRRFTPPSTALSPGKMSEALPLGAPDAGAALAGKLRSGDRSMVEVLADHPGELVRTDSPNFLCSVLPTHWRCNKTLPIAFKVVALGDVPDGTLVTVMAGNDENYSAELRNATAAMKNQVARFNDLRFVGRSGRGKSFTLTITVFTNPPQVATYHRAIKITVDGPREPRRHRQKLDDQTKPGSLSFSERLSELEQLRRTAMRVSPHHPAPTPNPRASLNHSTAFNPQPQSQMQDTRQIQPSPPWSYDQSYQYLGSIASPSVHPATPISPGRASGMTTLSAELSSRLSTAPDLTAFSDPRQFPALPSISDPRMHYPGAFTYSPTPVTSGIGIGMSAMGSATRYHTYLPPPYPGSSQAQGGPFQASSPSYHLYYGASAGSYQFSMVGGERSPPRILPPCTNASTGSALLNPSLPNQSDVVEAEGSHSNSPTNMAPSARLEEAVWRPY

| Sequence | ETS1 binding intensity (ETS1 [1]) | RUNX1 binding intensity (RUNX1 [2]) | ETS1 binding intensity (ETS1 [3]) | RUNX1 binding intensity (RUNX1 [4]) |
| --- | --- | --- | --- | --- |
| GCGAGAGGGAGGAAGTGACTCACCAACCACAACAAA | 1480 | 970 | 5020 | 1220 |
| GCAACAGCGATCCCCGGAAACCACAAGGCGAGATGT | 1660 | 1680 | 5080 | 2790 |
| CAAGGGAACATCCTTAAACAGCTTGTGGTATTGCTG | 735 | 878 | 1060 | 1060 |
| TGAGCCCTACTTCCGGTGGTGCTGTGGTCTGCCCCT | 10700 | 786 | 13200 | 2330 |
| ACCTGTAGGCGGAAGTCTGTGGCTTTATTTACACAG | 2340 | 792 | 5710 | 1730 |
| GGACTGCGTTTCCGGACACTGCGGGTGCCGGTAGCC | 1290 | 671 | 1680 | 1450 |
| CCATTCTTCCGGTGGAGATGGCTGCGGCCGTGGCGG | 568 | 714 | 588 | 2240 |
| CAGATTCCCGGAAAGGGGGACATGTAGCCGCAAAAG | 509 | 815 | 1990 | 1040 |
| GGACGCCGCCGGAAGCGCGACCCGCACTCCCGGTAG | 3650 | 794 | 3500 | 1260 |
| CGAAGCCAGGAAATAAGGATAAACCACAGAAAGAAA | 1060 | 1260 | 3180 | 2010 |
| TCTGGATTTCCTGTGGGGCTCTCCCACAAGCAGTAC | 518 | 721 | 506 | 1390 |
| GTTTACAGGGGACAGGAAATGTGGGTGAACTCAGCC | 6160 | 745 | 4710 | 975 |
| ACAAGGACTTCCGCCTCCCTGCGGTCCCTCCCCTAC | 965 | 1110 | 1380 | 2720 |
| CCGGGCGCCACTTCCGGTCCCCGTGGTCACGTGACC | 14800 | 904 | 16100 | 3740 |
| AATGCAGCATTTCCTCTCCAGTTCACCACAGGCCCC | 590 | 1490 | 634 | 2420 |
| CCTCACTAACATCCTGTTGAGGTGTCCCACAAACCA | 1110 | 801 | 1090 | 1490 |
| CCCACAGGAAATCCCCTGGTCTGTGGCGCCTCTGAT | 881 | 766 | 823 | 1110 |
| GGCTTTCCGTTCAAGGATCTTTTTGCGGTCTTTGTC | 445 | 1610 | 777 | 3270 |
| GTTCTTATCCTGTGGCTCGTTTGTGGTTACTGACAT | 425 | 4330 | 741 | 4260 |
| TTAGGCTCATGGGAAATGTGGTTTCTAAATCGCGGG | 494 | 912 | 639 | 988 |
| ACTCACTTCCGTTTAGCTTATCAACCACCAAGAGAC | 1020 | 1390 | 1060 | 3210 |

| Sequence | ETS1 binding intensity (ETS1 [1]) | RUNX1 binding intensity (RUNX1 [2]) | ETS1 binding intensity (ETS1 [3]) | RUNX1 binding intensity (RUNX1 [4]) |
| --- | --- | --- | --- | --- |
| CCGCCCTAGAGCAGGAAATAGCGGTCAGCGCCAGCT | 2740 | 857 | 7280 | 1980 |
| TCTCGTCCGGTCCTTGCTCCCCCTCCCCGCAGCGCT | 637 | 1090 | 790 | 1980 |
| AGGCTTCCGGCCACGCCCCCTTCCCGCGGTTGCTAG | 704 | 748 | 1140 | 2360 |
| GAGGGGTGGGGGAGGAAGGCTGCGGTTTCTGCTGGG | 390 | 8430 | 2180 | 11100 |
| GACCTGGGTTTCCTGTCTGTACATCGCGGTTCCTAC | 936 | 856 | 1260 | 1830 |
| CTAAACCGGAAGCCGCCCCTCTGACCGCTCTAAAAC | 5350 | 1070 | 5990 | 2010 |
| TTACAATCATTTCCTCTCTGTGGTTTGGTGACAAAT | 722 | 1620 | 2000 | 3180 |
| CCTCCTCCAGACCATCCTGGAAACCACTGCCGTTCT | 561 | 1380 | 488 | 1360 |
| CTAACAGCAGGAAGTGCTTGGTGGTTTAGCACCTCA | 2990 | 664 | 7150 | 1180 |
| CTGAAAAACCGGAAGTGGGTGGTTTGAAACGTAAAT | 18000 | 776 | 20800 | 4130 |
| CCCCCACATCCTGTTTGGTTTGTGGGACACCTCAAC | 2100 | 849 | 2550 | 4080 |
| GAGGGCCTGGGAGGAAGTGGGTTTTGCATACAGTCC | 1870 | 673 | 2510 | 1330 |
| GAAAGGGTTCATCCAGGAAACCACAACCCAGTGCCG | 808 | 1440 | 1820 | 2110 |
| TTACGTTAAGGAGGAAACTCTGTGGTTAAACTGTAG | 597 | 1230 | 2050 | 1810 |
| CACCTAAAGCCATTGGGATGTGGTTTCTCTTTTTCA | 388 | 1040 | 894 | 1010 |
| GCGGGCGGAAGTGCCGAGGTTGTACCGCGGCGCTGG | 2020 | 714 | 2260 | 1200 |
| TATTCATGACATCCTGTCGGGCTTGTGGGCTGCGTA | 1020 | 704 | 1590 | 1430 |
| ACTACAGGAGGAAACTACAGCCTAAACCACATGCAA | 510 | 975 | 1010 | 892 |
| TGCGCCGGAAGTGCATGAGCTGCCGATGTGGTGCTT | 4760 | 715 | 5410 | 1220 |
| CTGCTTCCGGCCCCGGGGTTCGCTACCCCACAATCC | 1210 | 981 | 1240 | 2530 |

Source: the supplement of paper PMC10681739
